# Screens deposited in PubChem BioAssay by National Center for Advancing Translational Sciences (NCATS).
# IMPase cell inh: qHTS Assay for Identifying the Cell-Membrane Permeable IMPase Inhibitors. Inositol monophosphatase 1 (Rattus norvegicus), P97697. CHO-M1 cells, IP1 accumulation, HTRF TR-FRET ratio. inhibition (IP1 accumulation), % at 46.1 µM. 120,000 tested, under 10 active. AID 901, 2007; active means well fitted curve in the direction sought with a large enough effect in the signal ratio, not every such curve was filed as active; inconclusive means small, poorly fitted or top-dose-only effect, or a change in a side signal; inactive means no such curve, though single readings can be large or run the other way; the % refers to the signal ratio;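 further: cells stimulated with carbachol in lithium chloride buffer; higher means more IMPase inhibition seen as more IP1 and lower FRET ratio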
#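 The IP-One HTRF competitive assay in carbachol-stimulated CHO-M1 cells quantifies cellular IP1. Compounds spanned up to 46 uM final, and activity is expressed as AC50 from concentration-response fits of the ratio and donor data.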
# IMPase Li inh: qHTS Assay for Identifying the Cell-Membrane Permeable IMPase Inhibitors: Potentiation with Lithium | CHO-M1 cells, IP1 TR-FRET (IP-One), carbachol + lithium | Potency, µM (highest dose often 59.4 µM), usual class: inhibitors | AID 1457, 2008 | hit rate 0.35% among 210,000;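 further: IP1 builds up when IMPase is blocked and the TR-FRET signal falls; nearly all actives have a fitted effect of over 50% in size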
#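 CHO-M1, 2000 cells/well, 16–30 h culture; cpd + low Li+, 30 min 37C; lysis with d2-IP1/Eu-anti-IP1 Ab, 10 min RT; TR-FRET 665/620 ratio and 620 channel; AC50 via Hill.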
# HPGD inh: qHTS Assay for Inhibitors of HPGD (15-Hydroxyprostaglandin Dehydrogenase); purified HPGD, NADH fluorescence kinetic, PGE2 substrate; Potency, µM, actives largely listed as inhibitors; hit rate 4.3% among 150,000; AID 894, 2007; active means well fitted inhibition curve with a large enough effect, not every such curve was filed as active; inconclusive means small, poorly fitted or top-dose-only effect, or another doubt; inactive means no such curve, though single readings can be large or run the other way
#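 NADH formation kinetics: reaction with 30 uM PGE2 and 1 mM NAD+ (final), 20 nM enzyme, Tris-HCl pH 8 with Tween 20, after 15 min compound preincubation at room temperature. Fluorescence change, last versus first of five reads.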
# 12-hLO inh: qHTS Assay for Inhibitors of 12-hLO (12-human lipoxygenase) | purified 12-hLO, xylenol orange hydroperoxide absorbance | Potency, µM (doses to about 57.1 µM), usual class: inhibitors | hit rate 0.12% among 150,000; further: nearly all actives have a fitted effect of over 55% in size
# Target sequence (P18054 whole entry, looked up): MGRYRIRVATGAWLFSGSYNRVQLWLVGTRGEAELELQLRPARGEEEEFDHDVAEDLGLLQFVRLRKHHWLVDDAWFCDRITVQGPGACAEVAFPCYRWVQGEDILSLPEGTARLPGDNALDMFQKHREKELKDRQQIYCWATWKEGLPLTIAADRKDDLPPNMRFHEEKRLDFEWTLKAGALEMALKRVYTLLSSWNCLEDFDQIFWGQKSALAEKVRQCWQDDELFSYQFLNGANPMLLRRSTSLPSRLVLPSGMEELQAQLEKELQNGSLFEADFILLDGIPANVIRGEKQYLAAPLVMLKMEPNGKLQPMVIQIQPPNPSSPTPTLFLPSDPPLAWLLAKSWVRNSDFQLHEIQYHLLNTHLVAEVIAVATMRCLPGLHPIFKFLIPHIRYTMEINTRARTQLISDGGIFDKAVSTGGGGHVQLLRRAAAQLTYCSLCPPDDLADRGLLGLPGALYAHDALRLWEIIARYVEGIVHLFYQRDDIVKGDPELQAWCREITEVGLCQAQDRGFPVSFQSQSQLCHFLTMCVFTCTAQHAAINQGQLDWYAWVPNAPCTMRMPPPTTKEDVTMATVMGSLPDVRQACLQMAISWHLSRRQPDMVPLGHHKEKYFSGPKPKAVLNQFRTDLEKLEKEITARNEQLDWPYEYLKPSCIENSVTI
#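 Hydroperoxide output read as Fe(III)-xylenol orange absorbance, 573-to-405 nm ratio, after 30 min reaction with 40 uM arachidonic acid. Enzyme: 150 nM purified human 12hLO, 15 min compound preincubation; 25 mM Hepes pH 7.0, room temperature.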
# ALDH1A1 block: qHTS Assay for Inhibitors of Aldehyde Dehydrogenase 1 (ALDH1A1); Aldehyde dehydrogenase 1A1 (Homo sapiens), P00352; Purified ALDH1A1, NADH fluorescence, propionaldehyde substrate; Potency, µM (titrated, usually from 75.3 µM), most hits filed as inhibitors; hit rate 7.3% among 220,000; active means well fitted inhibition curve with a large enough effect, not every such curve was filed as active; inconclusive means small, poorly fitted or top-dose-only effect, or another doubt; inactive means no such curve, though single readings can be large or run the other way
# NPSR antag: qHTS Assay for Antagonists of the Neuropeptide S Receptor: cAMP Signal Transduction; Q6W5P4; CHO-NPSR cells, cAMP TR-FRET, antagonist mode; hit rate 1% among 220,000; AID 1461, 2008; Potency, µM (titrated, usually from 38.3 µM), hits mostly inhibitors; further: nearly all actives have a fitted effect of over 50% in size
# Hits are given with their value; i = inactive; ? = inconclusive; nt = no result given; [ ] = dose if it differs, or a comment. Only some compounds are listed: those with a hit (about 8.9% of all), similar ones and a draw of the others. Unless noted, the call rests on the fitted dose curve; in most records, active means well fitted curve in the direction sought with a large enough effect; inconclusive means small, poorly fitted or top-dose-only effect, or another doubt; inactive means no such curve, though single readings can be large; an effect the other way counts as inactive or inconclusive.
SMILES,IMPase cell inh,IMPase Li inh,HPGD inh,12-hLO inh,ALDH1A1 block,NPSR antag
CCc1nc(N2CCN(C(=O)c3ccco3)CC2)c2c3c(sc2n1)CCCC3,i,i,i,i,?,?
O=C(CSc1nc2ccccc2c(=O)n1-c1ccccc1)N/N=C/C=C/c1ccccc1[N+](=O)[O-],nt,i,nt,nt,2.8µM,i
COc1ccc(CC(=O)Nc2ccc(S(=O)(=O)NCC3CCCO3)cc2)cc1 (stereo not drawn),i,i,22µM,i,10µM,i
O=C1CC(N2CCC(c3nc4ccccc4o3)CC2)C(=O)N1c1cc(Cl)cc(Cl)c1 (stereo not drawn),i,i,i,i,3.98µM,i
O=C(CN1CCN(Cc2ccccc2F)C1=O)NCC1CCCO1 (stereo not drawn),nt,nt,nt,nt,nt,i
CN(C)C(=S)c1ccccc1,nt,nt,nt,nt,7.08µM,i
O=C(Nc1ccc2c(c1)OCCO2)C1CCN(C(=O)c2ccccc2)CC1,i,i,i,i,14.1µM,i
CCCN1CCC(=NNc2ccc(C(=O)O)cc2)CC1,nt,i,nt,nt,25µM,i
Cc1cccc(NCCC(=O)c2ccc(Br)cc2)c1,i,i,i,i,0.794µM,i
Cc1ccc(N(Cc2cc3ccccc3[nH]c2=O)S(=O)(=O)c2ccccc2)cc1,?,i,i,i,i,i
CCOc1ccc(C(=O)COC(=O)CC)cc1,i[1.84 µM],i,i,i,i,i
CC(=O)Nc1cccc(NC(=O)CSc2ncc(-c3ccc(Cl)cc3)n2Cc2ccco2)c1,i,i,i,i,i,?
Cn1c(SCc2cnc(-c3ccccc3)s2)nnc1C1COc2ccccc2O1 (stereo not drawn),i,i,25µM,i,13µM,i
COc1ccc(NS(=O)(=O)c2cc(C)ccc2C)cc1,i,i,14µM,i,0.56µM,i
COc1ccccc1NS(=O)(=O)c1ccc2oc(SC3CCOC3=O)nc2c1 (stereo not drawn),i,i,i,i,?,i
O=C(O)C/C(=C\c1ccco1)C(=O)O,nt,i,i,i[11.4 µM],i[13.5 µM],nt
CCn1c(SCC(=O)NCc2ccco2)nc2cccnc21,i,i,?,i,i,i
CCOC(=O)C1CCN(c2c(NCc3ccc(C(=O)NC(C)CC)cc3)c(=O)c2=O)CC1 (stereo not drawn),i,i,5.01µM,i,?,i
O=C(CSc1nnc(-c2cc3ccccc3cc2O)n1Cc1ccco1)N1CCc2ccccc2C1,i,i,i,i,35µM,i
COc1ccccc1-n1nnnc1SCc1cc2c(cc1Br)OCO2,i,i,?,i,4.5µM,?
Fc1cc2[nH]c(=S)[nH]c2cc1Cl,nt,nt,nt,nt,31.6µM,i
CN(C)C(=S)Nc1ccc2c(c1)OCO2,nt,i,nt,nt,10µM,i
CCCn1cc(SCC(=O)NCC2CCCO2)c2ccccc21 (stereo not drawn),i,i,?,i,?,i
CCOC(=O)c1c(NC(=O)CSc2nnc(-c3cccnc3)n2Cc2ccco2)sc(C)c1C,i,i,i,i,25µM,?
Cc1ccc(N2C(=O)[C@@H]3[C@H](C2=O)C2c4ccccc4C=CN2[C@@H]3C(=O)c2ccco2)cc1 (stereo partly drawn),i,i,32µM,i,4.5µM,i
SMILES,IMPase cell inh,IMPase Li inh,HPGD inh,12-hLO inh,ALDH1A1 block,NPSR antag
CCNC(=S)N/N=C(\C)c1cc2ccccc2o1,nt,i,i,i,?,i
CCc1ccccc1OCCCCCNCCO,i,i,i,i,i,i
COCC(=O)N(Cc1cc2ccc(C)cc2[nH]c1=O)c1ccc(OC)cc1,i,i,i,i,i,i
O=C(Cc1ccc(Cl)c(Cl)c1)Nc1cccc2ncccc12,nt,i,nt,nt,i,i
O=C1CC(N2CCN(S(=O)(=O)c3ccccc3)CC2)C(=O)N1c1ccccc1 (stereo not drawn),nt,nt,nt,nt,nt,i
N#CCCn1c(=O)c(-c2ccccc2)nc2cnc(OCc3ccccc3)nc21,nt,11µM,?,i,?,nt
CCN(CC)S(=O)(=O)c1cc(C(=O)Nc2cccnc2)ccc1Cl,i,i,i,i,4.5µM,i
Cn1c(=O)oc2cc(S(=O)(=O)N3CCCC(C(=O)Nc4nccs4)C3)ccc21 (stereo not drawn),i,i,i,i,i,i
O=C(C[n+]1cnn(CC(=O)c2ccc(Cl)cc2Cl)c1)c1ccc([N+](=O)[O-])cc1,i,i,i,i,20µM,i
COc1ccc(C(C[N+](=O)[O-])c2c(-c3ccccc3)cc3ccccn23)cc1OC (stereo not drawn),i,i,i,i,i,i
Cc1cc(NC(=O)c2noc3c2CCc2ccccc2-3)no1,i,i,i,i,i,i
COc1ccccc1N1CCN(C(=O)COc2ccc(C)cc2Br)CC1,?,i,i,i,?,i
CCOc1ccc(CN2CCN(Cc3ccc4c(c3)c3ccccc3n4CC)CC2)cc1,i,nt,nt,nt,nt,nt
O=[N+]([O-])c1c(NCCCO)cc(Sc2ccc(Cl)cc2)c2nonc12,i,i,i,i,4.5µM,?
Cc1[nH]c(=O)[nH]c(=O)c1S(=O)(=O)N1CCN(c2cccc(Cl)c2)CC1,i,i,i,i,i,i[7.67 µM]
CN(C)c1ccc(C(=O)OCC(=O)NCCC2=CCCCC2)cc1,nt,i,nt,nt,35µM,i
CC1(C)CC(=O)c2sc(NC(=O)Cc3cccs3)nc2C1,i,?,i,i,0.79µM,i
Cc1cccc2sc(NC(=O)C3CCN(S(=O)(=O)c4cc([N+](=O)[O-])ccc4Cl)CC3)nc12,i,i,i,i,7.1µM,i
O=C(CCCOc1ccc(Cl)cc1Cl)NCc1ccccn1,nt,i,nt,nt,i,i
O=C(CSc1nnnn1-c1ccc(O)cc1)Nc1cccc(S(=O)(=O)N2CCCC2)c1,i,i,i,i,i,i
c1csc(-c2nn3c(-c4ccncc4)nnc3s2)c1,i,i,i,i,i,i
CC(/C=C/c1ccccc1)=N/NC(=O)c1cc([N+](=O)[O-])cc([N+](=O)[O-])c1,nt,i,?,i,i,i
CCc1ccc(NC(=O)c2ccc(OC)c([N+](=O)[O-])c2)cc1,nt,i,i,i,11.2µM,i
CCCCC(=O)Nc1ccc(C(=O)Nc2nc(CC(=O)OCC)cs2)cc1,i,i,i,i,i,i
CCOc1ccccc1OCC(=O)NC1CCCCC1,i,i,i,i,i,i
O=C(CSc1nnc(Nc2ccccc2F)s1)Nc1cccc(S(=O)(=O)N2CCCCC2)c1,nt,i,i,i,22µM,i
COc1cccc(C2c3c(-c4ccccc4O)n[nH]c3C(=O)N2Cc2ccco2)c1 (stereo not drawn),nt,nt,nt,nt,nt,i
O=C(c1ccncc1)N1CCC[C@@]2(CCN(Cc3ccncc3)C2)C1,nt,?,i,i,22µM,nt
